Values without a mark were called inactive. Inconclusive results are not listed. Active and inactive are the calls of the source. Unless noted, the call rests on the fitted dose curve.

Assay [1] can be described thus: Nuclear factor erythroid 2-related factor 2/antioxidant responsive element (Nrf2/ARE) small molecule agonists: qHTS cell viability counter screen in human keratinocytes (AID 1919968; active means well fitted curve in the direction sought with a large enough effect in the repeat runs; an effect the other way counts as inactive or inconclusive; further: nearly all actives have a fitted effect of over 55% in size). The procedure, abridged: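 Seed 1,500 KeratinoSens cells per well, then incubate 5 h at 37 C/5% CO2. Add compounds in DMSO and incubate 23 h. Add CellTiter-Fluor, wait 1 h and read fluorescence.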

The nature of assay [2]: Nuclear factor erythroid 2-related factor 2/antioxidant responsive element (Nrf2/ARE) small molecule agonists: luciferase reporter gene qHTS assay in human keratinocytes (AID 1919969). Further: nearly all actives have a fitted effect of over 35% in size. Further: potency means the concentration at half of the fitted maximal effect.
Assay [3] addresses Gonadotropin-releasing hormone receptor (Homo sapiens) (UniProt P30968). Put plainly: Human gonadotropin-releasing hormone receptor (GnRHR) small molecule agonists, calcium flux assay in GnRHR-HEK293 cells (AID 1920063). Further: nearly all actives have a fitted effect of over 35% in size. In short, it runs like this:
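Cells: HEK293 stably expressing human GnRHR. Steps: overnight (18 h) culture, 1 h calcium dye loading at 37 C, compound addition, kinetic fluorescence read at 480/540 nm. Each compound tested at 15 concentrations in triplicate.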

The target in assay [4] is KiSS-1 receptor (Homo sapiens) (UniProt Q969F8). Put plainly: Human kisspeptin (KISS1R) small molecule agonists, calcium flux assay in KISS1R-HEK293 cells (AID 1920064; active means well fitted curve in the direction sought with a large enough effect in the repeat runs; an effect the other way counts as inactive or inconclusive). In short, it runs like this: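 Cells plated and incubated 18 h; dye added, 1 h at 37 C; compounds in DMSO pinned in; signal read at 480/540 nm every second for 3 min. Each compound tested at 15 concentrations in triplicate.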
Chain of KiSS-1 receptor (Homo sapiens) (Q969F8 whole entry, looked up): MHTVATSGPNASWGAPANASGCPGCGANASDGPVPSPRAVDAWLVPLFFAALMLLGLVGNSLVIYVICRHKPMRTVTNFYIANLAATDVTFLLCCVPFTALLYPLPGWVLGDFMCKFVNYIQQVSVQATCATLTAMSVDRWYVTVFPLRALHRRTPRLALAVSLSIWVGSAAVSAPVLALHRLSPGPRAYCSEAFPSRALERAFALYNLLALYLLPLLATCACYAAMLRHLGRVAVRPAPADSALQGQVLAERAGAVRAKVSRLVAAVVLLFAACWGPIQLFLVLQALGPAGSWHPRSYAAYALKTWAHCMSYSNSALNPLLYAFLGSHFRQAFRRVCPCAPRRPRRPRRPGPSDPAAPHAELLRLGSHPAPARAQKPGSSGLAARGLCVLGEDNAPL

A short description of assay [5]: p53 small molecule agonists, cell-based qHTS assay with human liver microsomes (AID 1963577). The procedure, abridged: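 In this qHTS, p53 response-element beta-lactamase cells receive test compound together with a microsome/NADPH activating system (0.5 mg/mL final each) and are incubated 16 h at 37 C before LiveBLAzer fluorescence detection.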
Assay [6] in a line: p53 small molecule agonists, cell-based qHTS assay with rat liver microsomes (AID 1963578). The procedure, abridged:
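Agonist mode in p53RE-bla reporter cells, with compounds co-incubated 16 h at 37 C alongside 0.5 mg/mL rat liver microsomes and 0.5 mg/mL NADPH (final), followed by a 2 h LiveBLAzer detection step.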
A general note: Quantitative high-throughput screening tests each substance at several concentrations.

The nature of assay [7]: p53 small molecule agonists, cell-based qHTS assay with human liver microsomes: qHTS cell viability counter screen (AID 1963579). Further: nearly all actives have a fitted effect of over 45% in size. In short, it runs like this:
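Metabolically activated exposure: compounds, human liver microsomes and NADPH (0.5 mg/mL final apiece) were added to p53RE-bla cells seeded 5 h earlier, left 16 h at 37 C, and then assessed for viability by CellTiter-Glo luminescence.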

The nature of assay [8]: p53 small molecule agonists, cell-based qHTS assay with rat liver microsomes: qHTS cell viability counter screen (AID 1963580). Further: nearly all actives have a fitted effect of over 45% in size. In short, it runs like this: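 In HCT-116 cells carrying a p53 response element-bla reporter, compounds were metabolically activated in situ by rat liver microsomes with NADPH over 16 h. Cell ATP content then served as the cytotoxicity measure.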

Assay [9] in a line: p53 small molecule agonists, cell-based qHTS assay: qHTS cell viability counter screen (AID 1963581). Further: nearly all actives have a fitted effect of over 45% in size. In short, it runs like this:
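Cells: HCT-116 with p53 response element-driven beta-lactamase. Treatment: 16 h, 37 C, compounds in DMSO. Read: CellTiter-Glo luminescence after 30 min RT.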

The target in assay [10] is 5-hydroxytryptamine receptor 2A (Homo sapiens) (UniProt P28223). Put plainly: 5-hydroxytryptamine receptor 2A (HTR2A) small molecule agonists, cell-based qHTS assay (AID 1963587). Further: nearly all actives have a fitted effect of over 30% in size. In short, it runs like this: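 HTR2A-CHO cells, plated 18 h at 37 C/5% CO2, dye-loaded 1 h at 37 C; compounds in DMSO added by pin tool (agonist mode). Intracellular calcium flux read as kinetic fluorescence on FDSS over 2 min at 1 s intervals.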
Chain of 5-hydroxytryptamine receptor 2A (Homo sapiens) (P28223 whole entry, looked up): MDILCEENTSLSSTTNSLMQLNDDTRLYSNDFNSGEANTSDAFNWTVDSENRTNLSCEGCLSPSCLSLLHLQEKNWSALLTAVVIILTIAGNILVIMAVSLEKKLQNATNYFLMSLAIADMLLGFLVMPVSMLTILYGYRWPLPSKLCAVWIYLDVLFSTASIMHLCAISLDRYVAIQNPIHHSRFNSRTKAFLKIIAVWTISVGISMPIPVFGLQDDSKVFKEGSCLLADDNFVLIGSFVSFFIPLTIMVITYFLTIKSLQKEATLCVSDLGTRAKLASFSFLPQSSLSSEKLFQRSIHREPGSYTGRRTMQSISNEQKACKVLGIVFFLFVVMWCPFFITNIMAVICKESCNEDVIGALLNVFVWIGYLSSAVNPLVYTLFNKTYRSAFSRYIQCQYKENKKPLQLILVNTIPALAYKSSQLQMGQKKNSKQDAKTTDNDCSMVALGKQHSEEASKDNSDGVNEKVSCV

Assay [11] deals with Muscarinic acetylcholine receptor M1 (Homo sapiens) (UniProt P11229). Put plainly: Cholinergic receptor muscarinic 1 (CHRM1) small molecule antagonists, cell-based qHTS assay (AID 1963588). Further: nearly all actives have a fitted effect of over 40% in size. The procedure, abridged:
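CHRM1-CHO calcium-flux assay, antagonist mode. Cells were seeded 18 h, dye-loaded 1 h at 37 C and given compound for 5 min at RT, then acetylcholine was added at 50nM. FDSS fluorescence was read 3 min; 15 concentrations, three runs.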

For assay [12] the target is unchanged. In words: Cholinergic receptor muscarinic 1 (CHRM1) small molecule agonists, cell-based qHTS assay (AID 1963589). Further: nearly all actives have a fitted effect of over 35% in size. In short, it runs like this:
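Agonist-mode qHTS in CHO cells stably carrying human muscarinic M1. Intracellular calcium is tracked by fluorescence every second after compound transfer; each compound runs at 15 concentrations in three independent runs.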

Assay [13] is described as follows: cAMP Responsive Elements (CRE) small molecule agonists, cell-based qHTS assay (AID 1963590). In short, it runs like this: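 Agonist mode qHTS in CRE-bla HEK 293T cells: compounds dosed from DMSO for 3 h at 37 C/5% CO2, followed by LiveBLAzer B/G FRET substrate for 2 h at room temperature.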
Assay [14] in a line: cAMP Responsive Elements (CRE) small molecule antagonists, cell-based qHTS assay (AID 1963591; active means well fitted inhibition curve with a large enough effect in the signal ratio in the repeat runs, not every such curve was filed as active; the % refers to the signal ratio). The procedure, abridged:
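Antagonist mode: test compounds are co-incubated with the adenylyl cyclase activator NKH477 (0.25 uM final) on CRE-bla HEK293T cells for 3 h at 37 °C, followed by LiveBLAzer substrate loading.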

In assay [15] the target is Beta-2 adrenergic receptor (Homo sapiens) (UniProt P07550). In words: Adrenergic beta2 receptor (ADRB2) small molecule antagonists, cell-based qHTS assay (AID 1963592). Further: series mostly up to about 92 µM; nearly all actives have a fitted effect of over 50% in size. In short, it runs like this: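 Cells (CHO, stable ADRB2 overexpression) incubated 18-20hr at 37C; compounds added from DMSO; agonist mix (1nM isoproterenol, 100uM IBMX, 25uM Ro-20-1724) added; 0.5hr RT; d2-cAMP and anti-cAMP-cryptate added; 1hr RT; 665/615 nm read.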
Chain of Beta-2 adrenergic receptor (Homo sapiens) (P07550 whole entry, looked up): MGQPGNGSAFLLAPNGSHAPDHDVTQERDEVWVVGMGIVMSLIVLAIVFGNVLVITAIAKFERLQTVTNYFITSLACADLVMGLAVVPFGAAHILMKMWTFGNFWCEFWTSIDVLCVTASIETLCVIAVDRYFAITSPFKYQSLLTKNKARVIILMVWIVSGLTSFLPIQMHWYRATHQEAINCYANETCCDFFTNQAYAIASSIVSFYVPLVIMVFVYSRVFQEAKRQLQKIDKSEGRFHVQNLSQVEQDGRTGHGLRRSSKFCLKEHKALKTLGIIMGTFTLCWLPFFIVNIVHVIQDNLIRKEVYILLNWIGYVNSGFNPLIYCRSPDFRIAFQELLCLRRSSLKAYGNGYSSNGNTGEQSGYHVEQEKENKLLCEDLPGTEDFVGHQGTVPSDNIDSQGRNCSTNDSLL

The target is the same in assay [16]. In words: Adrenergic beta2 receptor (ADRB2) small molecule agonists, cell-based qHTS assay (AID 1963593).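 Further: CHO cells stably overexpressing human ADRB2.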 In short, it runs like this:
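CHO cells stably over-expressing ADRB2 were plated overnight at 37C, then dosed with compounds plus a stimulation mix containing 100uM IBMX and 25uM Ro-20-1724 for 0.5hr at room temperature. cAMP was measured by HTRF competition, 1hr.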

Assay [17] concerns the target D(2) dopamine receptor (Homo sapiens) (UniProt P14416). Put plainly: Dopamine D2 receptor (DRD2) small molecule agonists, cell-based qHTS assay (AID 1963594). Further: nearly all actives have a fitted effect of over 35% in size. The procedure, abridged:
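HEK293 cells stably expressing DRD2 were cultured 24 h at 37 C, then given Ro20-1724 (0.1 mM final) and compounds for 10 min at room temperature. NKH477 (200nM) was then added for 30 min. cAMP was read by HTRF.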

Assay [18] shares this target. In words: Dopamine D2 receptor (DRD2) small molecule antagonists, cell-based qHTS assay (AID 1963595; active means well fitted inhibition curve with a large enough effect in the signal ratio in the repeat runs, with a control signal flat; the % refers to the signal ratio). The procedure, abridged: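 Antagonism was scored as restored cAMP in HEK293-DRD2 cells. These cells were stimulated with 200 nM NKH477 and 12 nM quinpirole for 30 min at room temperature, in the presence of 0.1 mM Ro20-1724.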
Assay [19] deals with 5-hydroxytryptamine receptor 2A (Homo sapiens) (UniProt P28223). In words: 5-hydroxytryptamine receptor 2A (HTR2A) small molecule antagonists, cell-based qHTS assay (AID 1963586). Further: nearly all actives have a fitted effect of over 45% in size. In short, it runs like this: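 Antagonist-mode intracellular calcium assay: DOI (4 nM) added after 5 min compound pre-incubation at room temperature to dye-loaded HTR2A-CHO cells. Fluorescence followed for 3 min, sampled every second.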
On the % scale 0 is the no-effect control and ±100 the full control effect.

Chain of Gonadotropin-releasing hormone receptor (Homo sapiens) (P30968 whole entry, looked up): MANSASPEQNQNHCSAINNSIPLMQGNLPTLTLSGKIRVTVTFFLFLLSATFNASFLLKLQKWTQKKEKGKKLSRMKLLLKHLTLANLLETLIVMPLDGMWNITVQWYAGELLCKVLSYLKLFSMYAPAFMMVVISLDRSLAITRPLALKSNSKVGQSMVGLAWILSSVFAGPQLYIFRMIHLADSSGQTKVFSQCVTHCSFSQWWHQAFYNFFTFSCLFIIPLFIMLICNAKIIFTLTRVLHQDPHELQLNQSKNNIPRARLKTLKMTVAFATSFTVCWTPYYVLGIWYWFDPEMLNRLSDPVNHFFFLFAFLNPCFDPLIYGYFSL
Chain of Muscarinic acetylcholine receptor M1 (Homo sapiens) (P11229 whole entry, looked up): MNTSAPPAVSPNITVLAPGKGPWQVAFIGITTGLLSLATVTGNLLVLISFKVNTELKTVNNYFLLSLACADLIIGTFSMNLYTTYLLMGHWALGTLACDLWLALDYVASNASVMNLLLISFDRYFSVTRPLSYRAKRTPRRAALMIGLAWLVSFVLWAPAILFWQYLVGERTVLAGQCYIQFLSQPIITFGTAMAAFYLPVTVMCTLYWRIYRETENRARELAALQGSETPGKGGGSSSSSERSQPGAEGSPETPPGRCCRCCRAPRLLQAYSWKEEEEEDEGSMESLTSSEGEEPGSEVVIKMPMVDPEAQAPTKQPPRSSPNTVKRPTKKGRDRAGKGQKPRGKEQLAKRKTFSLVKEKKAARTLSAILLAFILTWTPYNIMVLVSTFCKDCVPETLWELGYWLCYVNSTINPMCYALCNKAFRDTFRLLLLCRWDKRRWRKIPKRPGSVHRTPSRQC
Chain of D(2) dopamine receptor (Homo sapiens) (P14416 whole entry, looked up): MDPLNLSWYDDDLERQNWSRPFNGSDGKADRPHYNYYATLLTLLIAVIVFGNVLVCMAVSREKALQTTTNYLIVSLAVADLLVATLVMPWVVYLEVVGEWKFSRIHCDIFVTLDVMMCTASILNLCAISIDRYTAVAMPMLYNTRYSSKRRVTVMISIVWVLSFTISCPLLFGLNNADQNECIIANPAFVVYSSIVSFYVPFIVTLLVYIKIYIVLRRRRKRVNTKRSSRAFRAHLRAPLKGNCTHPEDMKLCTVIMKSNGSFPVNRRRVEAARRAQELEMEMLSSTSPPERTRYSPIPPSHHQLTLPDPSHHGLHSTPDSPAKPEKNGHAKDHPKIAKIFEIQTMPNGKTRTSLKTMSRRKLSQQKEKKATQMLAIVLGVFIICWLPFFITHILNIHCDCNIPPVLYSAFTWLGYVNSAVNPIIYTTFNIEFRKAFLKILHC

On to `C=CCOCC(O)CO` (configuration not stated), for which the Potency result in assay [1], in [2], in [3], in [4], in [5] and in assay [6] was “inactive” throughout. The Potency result in assay [7], in assay [8], in [9], in assay [10], in assay [11] and in assay [12] was “inactive” each time. Further, the Potency entry in [13], in assay [14], in [15], in [16], in [17] and in assay [18] was “inactive” throughout.
As for `COc1ccccc1/C=C/C=O`, the Potency result in assay [1], in [3], in [4], in assay [5], in [6] and in [7] was “inactive” in each case. For the same molecule, the Potency entry in assay [8], in assay [9], in assay [19], in assay [10], in [11] and in [12] was “inactive” throughout. For the same molecule, the Potency entry in [13], in assay [14], in [15], in assay [17] and in assay [18] was “inactive” throughout. Moreover, the Potency in assay [2] is 54.5 µM (active).
As to `CCNc1cc(O)ccc1C`, the Potency entry in [1], in assay [2], in assay [3], in assay [4], in assay [5] and in assay [6] was “inactive” in each case. Further, the Potency entry in [7], in assay [8], in [9], in assay [19], in assay [10] and in [11] was “inactive” in each case. Also, the Potency entry in assay [12], in [13], in assay [14], in assay [15], in [16] and in [17] was “inactive” each time.
As to `COc1ccc(Br)c(C)c1`, the Potency result in [1], in [2], in assay [3], in [4], in assay [5] and in [6] was “inactive” in each case. Moreover, the Potency entry in assay [7], in [8], in [9], in assay [19], in assay [10] and in assay [11] was “inactive” throughout. In addition, the Potency result in assay [12], in assay [13], in assay [14], in [15] and in assay [17] was “inactive” throughout.
Take `CCCCCCCCCCCCCCCC(=O)OC`: the activity change, negative = cytotoxicity in assay [1] is 3.99% [at 19 µM]; in assay [7], -1.62% [at 13.5 µM]; in [8] it was -0.0573% [at 13.5 µM]; in assay [9] it was 2.56% [at 13.5 µM]. For the same molecule, in assay [2], the activity, positive = activation is 0.79% [at 19 µM]. Moreover, the activity change in assay [3] was 0.561% [at 11.8 µM, active compounds read high]. For the same molecule, the activation in assay [4] is -2.17% [at 15.8 µM]; in [5], 0.811% [at 13.5 µM]; in assay [6], 0.588% [at 13.6 µM]; in assay [10], -0.493% [at 15.9 µM]; in [13], -0.453% [at 19 µM]. The figures for the activity, negative = inhibition in assay [19] and in [11] were -2.95% [at 12.7 µM] and -19.7% [at 12.6 µM], respectively. The activity change, negative = inhibition in assay [14] was -6.58% [at 18.9 µM]; in [15], 5.87% [at 19 µM]; in assay [18], -0.0877% [at 18.9 µM].
As to `COc1ccc(NC(C)=O)cc1`, the Potency entry in assay [1], in assay [2], in [3], in assay [4], in [5] and in assay [6] was “inactive” throughout. In addition, the Potency result in assay [7], in [8], in assay [9], in assay [19], in [10] and in assay [11] was “inactive” throughout. The Potency entry in assay [12], in assay [13], in assay [14], in assay [15], in assay [16] and in assay [17] was “inactive” each time.
Turning to `C[C@@H]1O[C@@H](OC[C@H]2O[C@@H](Oc3c(-c4ccc(O)c(O)c4)oc4cc(O)cc(O)c4c3=O)[C@H](O)[C@@H](O)[C@@H]2O)[C@H](O)[C@H](O)[C@H]1O`, the Potency entry in assay [1], in [2], in assay [3], in [4], in assay [5] and in assay [6] was “inactive” in each case. The Potency result in assay [7], in assay [8], in assay [9], in assay [19], in [10] and in assay [11] was “inactive” each time. In addition, the Potency result in [12], in assay [13], in assay [14], in assay [15] and in assay [17] was “inactive” each time.

The values above are taken from PubChem BioAssay (Tox21).
